Where “and” joins values, the source holds several entries; their conditions need not be identical. Equal values may be shown once. Inconclusive results are not listed. Calls of active or inactive are those of the source. Calls come from the whole dose curve; as a rule, active = well fitted inhibition curve with a large enough effect; inconclusive = small, poorly fitted or top-dose-only effect; inactive = no such curve, though single readings can be large or run the other way.
% is set by controls: 0 for no effect and ±100 for the full control effect; potency is the fitted concentration of half-maximal effect.

The assay can be described thus: qHTS to identify inhibitors of the type 1 interferon - major histocompatibility complex class I in skeletal muscle: Secondary screen by immunofluorescence.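 For activity change, negative = inhibition: digitonin at 100 µM served as the cytotoxic control.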 Note: nearly all actives have a fitted effect of over 70% in size. Conditions: C25cl48 myoblasts, IFN-b induced HLA-ABC immunofluorescence, 24 h; series mostly up to 49.8 µM; activity change, negative = inhibition: at the top concentration. The source says: Assay Submitter (PI): Travis B. Kinder Ph.D. & James Inglese Ph.D. Assay Development and Screening Technology Laboratory (ADST) National Center for Advancing Translational Sciences (NCATS), Rockville, MD National Institute of Health (NIH), Bethesda, Maryland Idiopathic inflammatory myopathies, collectively referred to as myositis, are a group of rare autoimmune diseases characterized by skeletal muscle inflammation, weakness, and usually accompanied by systemic pathologies of the skin, lungs, or vasculature. Current immunosuppressive therapies and glucocorticoids are often not curative and are accompanied by harsh side effects, especially in children with juvenile myositis. We initiated a drug repurposing and development program to identify more targeted, less toxic therapeutics to treat myositis. Although its cause is not known, muscle from a subset of patients have an abundance of the inflammatory type 1 interferon (IFN) and a down-stream product major histocompatibility complex class I (MHC class I), which are both thought to contribute to damage and weakness. We conducted quantitative high throughput screening (qHTS) on 6,576 compounds (4,679 unique) through a series of cell-based assays to identify those that inhibit the IFN-stimulated expression of MHC class I in muscle precursor cells (myoblasts). The compound identification and evaluation strategy utilized a primary screen with reporter-tagged MHC class I in genome-engineered myoblasts, ATP content counter screen for viability, HLA-ABC immunofluorescence secondary screen, and HLA-B RT-qPCR tertiary screen. To verify activity of compounds identified by qHTS in HLA-B HiBit reporter cells, compounds were assayed by high throughput HLA-ABC immunofluorescence. Briefly, 216 compounds identified from primary and counter screening as inhibitory with minimal cytotoxicity were dispensed into black/clear bottom […] using acoustic dispensing in an 11-point, 1:3 titration with a high final concentration of 50 uM. Normal immortalized human myoblasts C25cl48 were added to the plates with 4.0 ng/ml human IFN-beta for 24 hours, fixed, stained by immunofluorescence for HLA-ABC protein, nuclei, and cell body, and analyzed by laser scanning cytometry as described by Auld et al., 2006. References: Auld DS, Johnson RL, Zhang Y, Veith H, Jadhav A, Yasgar A, Simeonov A, Zheng W, Martinez ED, Westwick JK, Austin CP, Inglese J. 2006. Fluorescent protein-based cellular assays analyzed by laser-scanning microplate cytometry in 1536-well plate format. Methods Enzymol 414:566-89. doi:10.1016/S0076-6879(06)14029-X
PROTOCOL TABLE (as described by Inglese et al., 2007) SEQUENCE No. (e.g., 1, 2, 3, etc.); […] (e.g., Cells, Incubation, Reagent, etc.); VALUE; DESCRIPTION 0; Compounds; 25 nl; Follow-up compounds dispensed at 25 nl/well with Labcyte Echo 655 acoustic dispenser in triplicate Aurora ChemLib 1536K black/clear bottom, low base, TC 1536-well plates (00019324). Also dispensed 25 nl/well DMSO control, ruxolitinib IFN-b inhibitor control titration, and digitonin cytotoxic control 1a; Cells; 5 uL; Multidrop Combi (Thermo Scientific) to seed 125 cells/well into eight plates in 5 ul/well of iHSKM growth medium (GM) without dexamethasone into columns 1+2. Add metal lids with gas-exchange holes 1b; Cells; 5 uL; Multidrop Combi (Thermo Scientific) to seed 125 cells/well into eight plates in 5 ul/well of iHSKM GM without dexamethasone + 4 ng/ml IFN-b into columns 3 - 48. […]
Background: qHTS replaces the single test concentration by a dilution series.
Consider `CC(=O)OC[C@H]1O[C@@H]([S-])[C@H](OC(C)=O)[C@@H](OC(C)=O)[C@@H]1OC(C)=O.CC[PH+](CC)CC.[Au]`, for which the Potency was 576 nM (active).

For `O=[N+]([O-])/C=C/c1ccc2c(c1)OCO2`, the Potency is 18200 nM (active).

Consider `COc1cccc2c1C(=O)c1c(O)c3c(c(O)c1C2=O)C[C@@](O)(C(=O)CO)CC3OC1CC(N2CCOC(OC)C2)C(O)C(C)O1` (stereo not given in full), for which the Potency was 57.6 nM (active).

With `C/C1=C/C[C@@H](/C(C)=C/c2csc(C)n2)OC(=O)C[C@H](O)C(C)(C)C(=O)[C@H](C)[C@@H](O)[C@@H](C)CCC1`, the “activity change, negative = inhibition” value is -1.18% (inactive).

With `CC(C)(C)c1cc(C=C(C#N)C#N)cc(C(C)(C)C)c1O`, the “activity change, negative = inhibition” value is -20.4% (inactive).

On to `C/C(=C\c1csc(C)n1)[C@@H]1C[C@@H]2O[C@]2(C)CCC[C@H](C)[C@H](O)[C@@H](C)C(=O)C(C)(C)[C@@H](O)CC(=O)O1`, for which the “activity change, negative = inhibition” value is -1.42% (inactive).

For `CC[C@@]1(O)C(=O)OCc2c1cc1n(c2=O)Cc2cc3ccccc3nc2-1`, the Potency was 1.62 µM (active) and 2.05 µM (active).

Take `COC(=O)[C@@]12OC[C@]34[C@H]([C@@H](O)[C@@H]1O)[C@@]1(C)CC(=O)C(O)=C(C)[C@@H]1C[C@H]3OC(=O)[C@H](OC(=O)/C=C(\C)C(C)C)[C@@H]24`: the Potency is 36.4 nM (active).

Regarding `Cc1sc2c(c1C)C(c1ccc(Cl)cc1)=N[C@@H](CC(N)=O)c1nnc(C)n1-2`, the Potency is 162 nM (active).

Take `CC1=C(O)C(=O)C=C2C1=CC=C1[C@@]2(C)CC[C@@]2(C)[C@@H]3C[C@](C)(C(=O)O)CC[C@]3(C)CC[C@]12C`: the Potency was 1150 nM (active).

On to `CC1(C)CC[C@]2(NC(=O)C(C)(F)F)CC[C@]3(C)[C@H](C(=O)C=C4[C@@]5(C)C=C(C#N)C(=O)C(C)(C)[C@@H]5CC[C@]43C)[C@@H]2C1`, for which the Potency is 3240 nM (active).

`Cc1[nH]nc2ccc(-c3cncc(OC[C@@H](N)Cc4c[nH]c5ccccc45)c3)cc12`: the Potency is 230 nM (active).

Take `O=C1/C(=C\c2ccccc2)C[C@@]2(O)[C@H]3Cc4ccc(O)c5c4[C@@]2(CCN3CC2CC2)[C@H]1O5`: the Potency was 2290 nM (active).

Consider `COC(=O)[C@]12CCC(C)(C)C[C@H]1[C@H]1C(=O)C=C3[C@@]4(C)C=C(C#N)C(=O)C(C)(C)[C@@H]4CC[C@@]3(C)[C@]1(C)CC2`, for which the Potency was 3640 nM (active).

For `CC(C)[C@]12O[C@H]1[C@@H]1O[C@]13[C@]1(O[C@H]1C[C@H]1C4=C(CC[C@@]13C)C(=O)OC4)[C@@H]2O`, the Potency is 91.4 nM (active).

As for `CC(C)[C@]12O[C@H]1[C@@H]1O[C@@]13[C@@]1(C)CCC4=C(COC4=O)[C@@H]1C[C@@H]1O[C@@]13C2=O`, the Potency is 162 nM (active).

Turning to `C[C@@H]1O[C@@H](O[C@H]2C[C@@H](O)[C@]3(CO)[C@H]4[C@H](O)C[C@]5(C)[C@@H](C6=CC(=O)OC6)CC[C@]5(O)[C@@H]4CC[C@]3(O)C2)[C@H](O)[C@H](O)[C@H]1O`, the Potency was 64.7 nM (active).

Take `O=c1[nH]c2ccc(Cl)cc2c(N[C@@H]2CN3CCC2CC3)c1-c1nc2ccccc2[nH]1`: the Potency was 1620 nM (active).

`Cc1[nH]ncc1-c1cc2nc([C@@H]3CC4CCN3CC4)[nH]c(=O)c2s1`: the Potency is 3640 nM (active).

`C[C@@H]1O[C@@H](O[C@@H]2C=C3CC[C@@H]4[C@H](CC[C@]5(C)[C@@H](c6ccc(=O)oc6)CC[C@]45O)[C@@]3(C)CC2)[C@H](O)[C@H](O)[C@H]1O`: the Potency is 36.4 nM (active).

For the origin of these results see PubChem BioAssay AID1347414 (National Center for Advancing Translational Sciences (NCATS), 2020).
